Molecules are shown by their SMILES. Over roughly 110,000 compounds, “z-score” has its median near -0.1; the highest 2% begin near 2. Many of the other results were omitted from the sample, so the highest values are more common in it than they were. Active and inactive are the calls of the source.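 How the source made its calls: active means z-score in the third read window above 3 or below -3; inactive means the rest.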

In the assay the target is Metabotropic glutamate receptor 8 (Rattus norvegicus) (UniProt P70579). In words: rat mGluR8 modulators via GIRK flux, primary screen, cell-based, thallium flux, HTS (AID 488969). The note with it: HEK293 rat mGluR8, GIRK (G protein-gated inwardly rectifying potassium channel) thallium flux, FluoZin2; at 10 µM; stronger effect = higher value; submaximal glutamate (EC20) added with thallium.
Metabotropic glutamate receptor 8 (Rattus norvegicus), sequence (P70579 whole entry, looked up): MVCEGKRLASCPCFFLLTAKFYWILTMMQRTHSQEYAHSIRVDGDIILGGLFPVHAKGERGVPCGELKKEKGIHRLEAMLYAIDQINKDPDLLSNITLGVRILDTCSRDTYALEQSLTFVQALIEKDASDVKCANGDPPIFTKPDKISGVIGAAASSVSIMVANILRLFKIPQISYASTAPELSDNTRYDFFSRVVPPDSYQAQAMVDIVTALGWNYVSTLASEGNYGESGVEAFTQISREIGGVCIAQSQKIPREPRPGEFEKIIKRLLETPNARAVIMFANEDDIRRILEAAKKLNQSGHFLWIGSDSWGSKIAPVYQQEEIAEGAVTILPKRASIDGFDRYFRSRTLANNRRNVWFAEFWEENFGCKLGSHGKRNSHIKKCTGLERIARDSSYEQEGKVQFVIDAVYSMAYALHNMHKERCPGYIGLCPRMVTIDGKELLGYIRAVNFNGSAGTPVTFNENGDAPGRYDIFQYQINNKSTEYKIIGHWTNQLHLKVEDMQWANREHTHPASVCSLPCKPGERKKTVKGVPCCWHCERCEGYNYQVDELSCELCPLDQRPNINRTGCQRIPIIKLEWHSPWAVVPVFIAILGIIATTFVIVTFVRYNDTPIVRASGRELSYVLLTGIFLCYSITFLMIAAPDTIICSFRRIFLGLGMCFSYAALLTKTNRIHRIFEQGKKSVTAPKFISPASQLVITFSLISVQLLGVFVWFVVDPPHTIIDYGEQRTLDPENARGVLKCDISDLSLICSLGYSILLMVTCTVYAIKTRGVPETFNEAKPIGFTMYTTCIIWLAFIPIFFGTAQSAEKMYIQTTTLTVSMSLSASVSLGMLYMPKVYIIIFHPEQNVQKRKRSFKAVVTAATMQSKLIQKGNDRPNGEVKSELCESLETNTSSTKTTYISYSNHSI
`Cc1cc(C)c2cc(C)c3nnc(SCC(=O)NCc4ccc5c(c4)OCO5)n3c2c1` displayed a z-score of -0.513.

As for `COc1c(C)cccc1C(=O)Nc1cc(-c2nn3c(C)nnc3s2)ccc1C`, the z-score is -1.6.

In the case of `O=C(Nc1cccc(C(F)(F)F)c1)c1cc(-c2cccs2)on1`, the z-score is -0.52.

In the case of `CCCCn1c(-c2csc3c2CCC(C)C3)n[nH]c1=S` (stereo not drawn), the z-score was 7.55 (active).

With `FC(F)(F)c1cccc(NC(=S)NNC(=S)NCc2ccccc2)c1`, the z-score is -0.388.

With `OCCNc1ncnc2c1ncn2Cc1ccccc1`, the z-score was -0.662.

Compound `COC(=O)CC(=O)CSc1nc2c(cc1C#N)CCC2` registered a z-score of -0.106.

With `COc1ccc(C(=O)C(c2ccccc2)N2CCOCC2)cc1` (stereo not drawn), the z-score turned out to be 2.44.

On to `O=C(COc1ccccc1)NC(=S)N1CCc2ccccc21`, for which the z-score is 10.1 (active).

The compound `CN(C)S(=O)(=O)c1ccc(C(=O)Nc2ccccc2OC(F)(F)C(F)F)cc1` had a z-score of -0.525.

As to `O=C(NCC1CCCO1)c1cccc(Br)c1` (stereo not drawn), the z-score is 0.348.

In turn, `Oc1ccc2ccccc2c1N=Nc1ccccn1` came in with a z-score of 2.19.

`CCC(c1nnnn1CCOC)N(Cc1cc2c(C)cc(C)cc2[nH]c1=O)CC1CCCO1` (stereo not drawn): the z-score was -0.203.

Turning to `N#Cc1c2n(c(=S)n(-c3ccccn3)c1=O)CCCCC2`, the z-score was -0.927.

In the case of `CCC(C)(C(=O)NC1CCCCC1)N(C(=O)C1CCC(=O)N1)c1ccccc1` (stereo not drawn), the z-score is 0.963.

`CCOc1cc(C2NN=C(c3ccccc3)S2)ccc1OCc1ccc(F)cc1` (stereo not drawn): the z-score is 0.745.

As for `COc1ccc([N+](=O)[O-])cc1NC(=O)C1CCCO1` (stereo not drawn), the z-score was -0.326.

As to `Cc1cc(C)cc(C(=O)OCC(=O)Nc2cccc(S(=O)(=O)NC3=NCCCCC3)c2)c1`, the z-score came out at 0.0544.

Consider `Cc1cccc(NC(=S)NC(C)CCc2ccccc2)c1` (stereo not drawn), for which the z-score was determined as 0.2.

With `CCCOc1ccc(C(=O)NNC(=S)NC(=O)c2cc(-c3ccc(Cl)cc3)nc3ccccc23)cc1`, the z-score was -0.0891.

As to `O=C1CC(N2CCN(c3nc4ccccc4s3)CC2)C(=O)N1c1ccc(F)cc1` (stereo not drawn), the z-score was 7.65 (active).

As to `Cc1ccc(/C=C/C(=O)N2CCN(c3cccc(C(F)(F)F)c3)CC2)cc1`, the z-score is -0.0624.

With `Cc1ccc(C(=O)NC(=S)/C=C2\N(C)c3ccccc3C2(C)C)cc1`, the z-score is 2.66.

In turn, `C=CCc1c(C)nc(SC)nc1Nc1ccccc1` gave a z-score of -0.563.

`CCCn1c(SCc2nc(-c3cccs3)no2)nnc1-c1ccncc1` had a z-score of 0.141.

The compound `O=C(COc1ccc(S(=O)(=O)NC2CCCCC2)cc1Cl)NCc1cccnc1` returned a z-score of -0.567.

For the compound `CN(CC(=O)Nn1cnnc1)S(=O)(=O)c1ccccc1`, the z-score was -0.262.

In the case of `COc1cccc(NC(=O)C(Sc2nc3ccccc3c(=O)n2CC(C)C)c2ccccc2)c1` (stereo not drawn), the z-score amounted to 2.63.

Regarding `CCCOc1ccc(C(=O)NNC(=S)NC(=O)CC)cc1`, the z-score is 3.01 (active).

In turn, `Cc1cc(C)nc(N/N=C/c2ccccc2OCc2cccc(Br)c2)n1` had a z-score of -0.027.

`Cc1ccc(OCc2nnc(SCC(=O)N3CCc4ccccc43)n2C)cc1` showed a z-score of -0.358.

Take `CCn1cc(C(=O)O)c(=O)c2cc(F)c(N3CCN(S(=O)(=O)c4ccc(Br)cc4)CC3)cc21`: the z-score was -0.406.

`COC(=O)/C=C/C(=O)N1CCN(c2ccccc2)CC1`: the z-score is -0.0929.

In the case of `Cc1ccc([N+](=O)[O-])cc1NC(=S)NC(=O)c1ccco1`, the z-score is 7.69 (active).

Compound `CC(C)c1nc(NCc2ccccc2)c(C#N)c2c1CCCC2` showed a z-score of -0.133.

On to `CC1(C)Cc2c(ccc3ccccc23)-c2nnc(-c3cccnc3)n21`, for which the z-score was 3.16 (active).

Turning to `CCOc1ccc(NC(=O)Nc2ccc(N(C)C(C)=O)cc2)cc1`, the z-score came to 0.478.

In the case of `N=C1CCCN1CC(=O)c1ccc(Cl)cc1`, the z-score is 0.073.

Turning to `Oc1[nH]c2c(Cl)cc(Cl)cc2c1N=NC(=S)NCC1CCCO1` (stereo not drawn), the z-score is 7.5 (active).

As to `CCOc1ccc(Cn2ccnc2CCl)cc1[N+](=O)[O-]`, the z-score is -0.00871.

Turning to `CC(=O)C(Sc1ccc2nnc(-c3ccc(C)cc3)n2n1)C(C)=O`, the z-score was 1.78.

Take `C/C(=N\NC(=O)c1ccccc1C)c1cccc([N+](=O)[O-])c1`: the z-score worked out at -0.192.

Take `O=C(O/N=C\c1ccc(N2CCCCC2)c([N+](=O)[O-])c1)c1cccc(Cl)c1`: the z-score was -0.494.

For `Cc1ccc(S(=O)(=O)NCC(=O)N(CC(=O)NCc2ccco2)Cc2ccc3c(c2)OCO3)cc1`, the z-score was -0.622.

In the case of `CCOC(=O)c1ccc2nc(NC(=O)c3ccco3)sc2c1`, the z-score is -0.0743.

In the case of `COc1cccc(Nc2nc(NCCO)c3ccccc3n2)c1`, the z-score was -0.496.

Consider `O=C(Nc1nc(=O)c2ccccc2s1)c1ccc(Cl)cc1`, for which the z-score was 14.9 (active).

`CC(C)Oc1ccc(C2CC(=O)N(c3ccccc3)C2=O)cc1` (stereo not drawn) registered a z-score of 2.33.

On to `COc1ccc(CCNC(=O)c2nonc2N)cc1`, for which the z-score is -0.242.

Consider `COc1cccc(-c2nc(-c3ccc(NC(=O)Cc4ccccc4OC)cc3)no2)c1`, for which the z-score is 0.363.

As to `COc1ccc(C2c3ccc4ccccc4c3Oc3ncn(Cc4ccco4)c(=N)c32)cc1OC` (stereo not drawn), the z-score turned out to be 0.46.

Compound `CC(C)C(=O)NCCc1nc2ccccc2n1C` displayed a z-score of 0.0935.

In turn, `Cc1cc2nnc(SC(C)C)n2c2ccccc12` displayed a z-score of -1.9.

In turn, `CCC(c1c(C)[nH]oc1=O)c1c(C)[nH]oc1=O` showed a z-score of 0.119.

`CCOC(=O)c1sc(C)c2c(=O)n(CC)nnc12` gave a z-score of 0.154.

In the case of `Cc1ccc(Nc2nc(N)c([N+](=O)[O-])c(N3CCOCC3)n2)cc1C`, the z-score was -0.153.

`O=C(Nc1ccc(F)cc1)C(c1ccccc1)N1CCN(C(=O)c2ccco2)CC1` (stereo not drawn) gave a z-score of -0.404.

Turning to `COc1ccc(CCn2c(C)cc(C(=O)CSc3nnnn3-c3ccccc3)c2C)cc1`, the z-score was 0.292.

`CCn1c(SCC(=O)O)nc2sc3c(c2c1=O)CCC3`: the z-score is -1.62.

In the case of `COc1ccc(CNC(=O)CCSCc2ccccc2Cl)c(OC)c1`, the z-score was -0.407.

Consider `CN(CC(=O)Nc1cccnc1)S(=O)(=O)c1ccccc1`, for which the z-score is -0.0827.

`O=C(COC(=O)c1cn(-c2ccccc2)nc1-c1ccc(F)cc1)Nc1ncc(Cl)cc1Cl` returned a z-score of 0.0446.

For `Cc1cccc(C)c1OCC(=O)Nc1oc(-c2ccccc2)c(-c2ccccc2)c1C#N`, the z-score was -0.376.

Regarding `O=C(N/N=C/c1cnc2ccccc2n1)c1cccc(F)c1`, the z-score was 0.223.

Turning to `CC(C)C(=O)Nc1ccccc1C(=O)OCC(=O)c1ccc2c(c1)OCCO2`, the z-score amounted to -0.424.

Turning to `S=c1[nH]nc(-c2ccc3ccccc3n2)o1`, the z-score was -0.153.

For `COC(=O)N/N=C\c1c(C)nn(-c2ccccc2)c1Cl`, the z-score is -0.389.

Take `CC(C)(C)c1[nH]nc2c1C(c1ccccc1OC(=O)N1CCOCC1)C(C#N)=C(N)O2` (stereo not drawn): the z-score is -2.43.

For `CN(C)S(=O)(=O)c1cccc(NC(=O)COC(=O)CCSc2ccc(Cl)cc2)c1`, the z-score came to 0.722.

In the case of `Cc1ccc(-c2ccnc(=S)[nH]2)cc1`, the z-score amounted to 0.997.

On to `CC1Oc2ccccc2C=C1/C=N/NC(=O)c1ccccc1` (stereo not drawn), for which the z-score is 1.9.

`CN(C)S(=O)(=O)c1cc(NC(=O)COC(=O)c2ccc3c(c2)OCO3)ccc1Cl`: the z-score was 10.1 (active).

`COc1ccc(Cn2c(-c3ccco3)nc3oc4cc(OC)ccc4c(=O)c3c2=O)cc1` came in with a z-score of 2.22.

The record behind these values is PubChem BioAssay AID488969 (Vanderbilt High Throughput Screening Facility, 2010).
